Measured values taken from the supplement of paper PMC10849652.
About 7,900 targets were measured; listed, in parts, are those with a hit and a random draw of the rest. About 0.6% of all pairs of compound and target were hits. Unmarked numbers belong to inactive results.

Experiments:
Assay in all cases: log2 fold change, soluble protein after heating vs DMSO (PISA); higher = thermal stabilisation; K562 cells, 10 uM, 30 min; active = over 0.2 and 3.5 SD of the protein, either way, in both replicates (recomputed)
erlotinib = compound: C#Cc1cccc(Nc2ncnc3cc(OCCOC)c(OCCOC)cc23)c1 [erlotinib]
Procedure, shortened: (§1)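 K562 cells at 2×10^6 cells/mL were treated for 30 min with 10 μM compound, and aliquots were heated for 3 min over 48°C-58°C before pooling. Extraction used PBS with 0.5% NP-40 at 4°C, and soluble protein was the supernatant after 21,000xg for 90 min, measured by TMTpro 16plex LC-MS/MS with channel sums equalised. Thermal stability values, relative to control samples and from duplicates, are log2 fold changes.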

[1] = compound: C/C(=N\NC(=O)C1=CC(=CC=C1)S(=O)(=O)N2CCOCC2)/C3=C(C=CC(=C3)Cl)O
Procedure, shortened: as §1

[2] = compound: C1=CC(=C(C=C1Cl)C2=NC3=NC=CN=C3C(=N2)NC4=CC=NC=C4)F
Procedure, shortened: as §1

[3] = compound: C1=CC(=CC=C1C2=NC3=C(N2)C=C(C=C3)C(=O)N)OC4=CC=C(C=C4)Cl
Procedure, shortened: as §1

[4] = compound: C1=CC2=C(C=CC(=C2)/C=C\3/C(=O)NC(=NCC4=CC=CS4)S3)N=C1
Procedure, shortened: as §1

[5] = compound: C1=CC2=NC=CN=C2C=C1/C=C/3\C(=O)NC(=O)S3
Procedure, shortened: as §1

[6] = compound: C1=CC=C(C=C1)C2=NC(=C(N2)C3=CC=NC=C3)C4=CC(=C(C=C4)Cl)O
Procedure, shortened: as §1

[7] = compound: C1=CC=C2C(=C1)C3=NNC4=CC=CC(=C43)C2=O
Procedure, shortened: as §1

[8] = compound: C1CCN(C1)C(=O)NC2=CC=CC(=C2)NC3=NC=C(C(=N3)NCCC4=CN=CN4)Br
Procedure, shortened: as §1

[9] = compound: C1CN(CCC1(CC2=CC=C(C=C2)Cl)N)C3=NC=NC4=C3C=CN4
Procedure, shortened: as §1

IRAK-1-4 Inhibitor I = compound: C1COCCN1CCN2C3=CC=CC=C3N=C2NC(=O)C4=CC(=CC=C4)[N+](=O)[O-] [IRAK-1-4 Inhibitor I]
Procedure, shortened: as §1

ibrutinib = compound: C=CC(=O)N1CCC[C@@H](n2nc(-c3ccc(Oc4ccccc4)cc3)c3c(N)ncnc32)C1 [ibrutinib]
Procedure, shortened: as §1

[10] = compound: CC(=O)c1cnc2ccc(-c3cc(Cl)c(O)c(Cl)c3)nc2c1N[C@H]1CC[C@H](CN(C)C)CC1
Procedure, shortened: as §1

ralimetinib = compound: CC(C)(C)Cn1c(N)nc2ccc(-c3[nH]c(C(C)(C)C)nc3-c3ccc(F)cc3)nc21 [ralimetinib]
Procedure, shortened: as §1

[11] = compound: CC(C)(O)CC(=O)NCCn1ccc2ncnc(Nc3ccc(Oc4cccc(C(F)(F)F)c4)c(Cl)c3)c21
Procedure, shortened: as §1

[12] = compound: CC(C)C1=C2N=C(C=C(N2N=C1)NCC3=CC=CC=C3)NCCCCCCN
Procedure, shortened: as §1

[13] = compound: CC(C)C[C@@H](C=O)NC(=O)[C@H](CC(C)C)NC(=O)[C@H](CC(C)C)NC(=O)OCc1ccccc1
Procedure, shortened: as §1

pinometostat = compound: CC(C)N(C[C@H]1O[C@@H](n2cnc3c(N)ncnc32)[C@H](O)[C@@H]1O)[C@H]1C[C@@H](CCc2nc3cc(C(C)(C)C)ccc3[nH]2)C1 [pinometostat]
Procedure, shortened: as §1

[14] = compound: CC1=C(C(CC(=O)N1)C2=CC=C(C=C2)C(F)(F)F)C(=O)NC3=C(C=C4C(=C3)C=NN4)F
Procedure, shortened: as §1

[15] = compound: CC1=C(C2=C(C=C1)C(=O)C3=CC=CC=C3N2CCCN)C
Procedure, shortened: as §1

Sequence of UniProt Q9Y496 (Q9Y496 whole entry, looked up): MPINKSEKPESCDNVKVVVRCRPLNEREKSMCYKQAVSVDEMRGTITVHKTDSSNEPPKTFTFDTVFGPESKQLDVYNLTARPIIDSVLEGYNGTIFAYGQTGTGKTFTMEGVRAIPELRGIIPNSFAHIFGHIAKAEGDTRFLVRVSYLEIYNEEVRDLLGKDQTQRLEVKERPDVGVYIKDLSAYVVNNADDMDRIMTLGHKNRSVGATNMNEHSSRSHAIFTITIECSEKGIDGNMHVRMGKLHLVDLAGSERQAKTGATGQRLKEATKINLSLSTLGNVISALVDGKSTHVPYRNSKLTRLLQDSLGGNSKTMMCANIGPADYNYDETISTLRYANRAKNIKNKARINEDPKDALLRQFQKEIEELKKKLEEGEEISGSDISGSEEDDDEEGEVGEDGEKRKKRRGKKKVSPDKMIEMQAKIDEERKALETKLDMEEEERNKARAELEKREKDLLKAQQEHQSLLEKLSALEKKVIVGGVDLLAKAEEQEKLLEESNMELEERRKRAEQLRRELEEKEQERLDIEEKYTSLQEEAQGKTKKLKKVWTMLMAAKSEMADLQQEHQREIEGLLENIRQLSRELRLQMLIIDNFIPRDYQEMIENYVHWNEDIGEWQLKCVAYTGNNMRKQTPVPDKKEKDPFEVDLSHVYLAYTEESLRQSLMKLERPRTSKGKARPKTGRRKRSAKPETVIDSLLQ
Sequence of UniProt P01130 (P01130 whole entry, looked up): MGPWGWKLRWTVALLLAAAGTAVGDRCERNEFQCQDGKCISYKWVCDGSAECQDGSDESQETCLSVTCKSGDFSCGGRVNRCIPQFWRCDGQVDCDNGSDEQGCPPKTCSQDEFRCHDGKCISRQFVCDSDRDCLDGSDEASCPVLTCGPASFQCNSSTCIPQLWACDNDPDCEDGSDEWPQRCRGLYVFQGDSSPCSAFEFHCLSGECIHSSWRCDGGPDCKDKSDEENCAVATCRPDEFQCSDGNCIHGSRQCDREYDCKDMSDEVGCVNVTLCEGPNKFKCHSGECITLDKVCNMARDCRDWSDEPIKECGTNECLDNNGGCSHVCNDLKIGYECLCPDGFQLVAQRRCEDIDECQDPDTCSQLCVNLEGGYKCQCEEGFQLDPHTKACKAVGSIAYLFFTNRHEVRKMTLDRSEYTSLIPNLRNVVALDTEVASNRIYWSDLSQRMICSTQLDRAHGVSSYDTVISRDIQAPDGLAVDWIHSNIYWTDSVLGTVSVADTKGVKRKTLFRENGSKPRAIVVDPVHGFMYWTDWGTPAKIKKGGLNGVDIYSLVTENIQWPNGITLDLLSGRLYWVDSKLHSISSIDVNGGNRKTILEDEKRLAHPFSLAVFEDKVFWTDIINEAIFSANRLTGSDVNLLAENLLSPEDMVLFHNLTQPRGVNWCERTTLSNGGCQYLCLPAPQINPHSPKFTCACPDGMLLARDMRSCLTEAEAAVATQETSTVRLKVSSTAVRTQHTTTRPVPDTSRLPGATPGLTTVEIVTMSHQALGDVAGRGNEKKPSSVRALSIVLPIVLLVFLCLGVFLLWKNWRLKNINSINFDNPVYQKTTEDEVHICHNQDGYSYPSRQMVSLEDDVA
Sequence of UniProt O14733 (O14733 whole entry, looked up): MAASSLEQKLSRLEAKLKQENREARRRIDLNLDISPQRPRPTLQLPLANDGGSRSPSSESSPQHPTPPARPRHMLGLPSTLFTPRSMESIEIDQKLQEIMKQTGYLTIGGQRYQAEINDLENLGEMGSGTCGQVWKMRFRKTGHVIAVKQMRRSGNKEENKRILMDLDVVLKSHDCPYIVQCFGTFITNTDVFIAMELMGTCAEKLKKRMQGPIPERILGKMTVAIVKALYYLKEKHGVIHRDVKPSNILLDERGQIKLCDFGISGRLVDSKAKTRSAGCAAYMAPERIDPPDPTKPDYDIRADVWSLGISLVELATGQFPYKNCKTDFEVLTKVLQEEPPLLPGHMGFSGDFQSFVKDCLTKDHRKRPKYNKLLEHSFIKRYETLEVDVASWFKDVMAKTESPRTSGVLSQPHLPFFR
Sequence of UniProt Q14145 (Q14145 whole entry, looked up): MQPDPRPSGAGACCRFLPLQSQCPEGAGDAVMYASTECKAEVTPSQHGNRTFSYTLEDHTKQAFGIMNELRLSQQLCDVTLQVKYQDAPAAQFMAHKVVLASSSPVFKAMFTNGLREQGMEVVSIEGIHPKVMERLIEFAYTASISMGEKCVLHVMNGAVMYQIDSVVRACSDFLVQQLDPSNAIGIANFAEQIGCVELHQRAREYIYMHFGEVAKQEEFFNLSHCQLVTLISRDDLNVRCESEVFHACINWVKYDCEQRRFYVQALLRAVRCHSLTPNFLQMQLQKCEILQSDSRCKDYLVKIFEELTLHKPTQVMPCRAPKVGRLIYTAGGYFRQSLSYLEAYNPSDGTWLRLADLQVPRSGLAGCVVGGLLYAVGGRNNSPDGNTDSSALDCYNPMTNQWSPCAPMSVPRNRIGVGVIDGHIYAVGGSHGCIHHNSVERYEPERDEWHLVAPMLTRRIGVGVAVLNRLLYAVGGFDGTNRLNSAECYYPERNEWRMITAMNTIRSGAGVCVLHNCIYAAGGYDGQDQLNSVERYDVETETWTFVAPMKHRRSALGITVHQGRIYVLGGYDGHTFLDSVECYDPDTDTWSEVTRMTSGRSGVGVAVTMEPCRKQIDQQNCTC
Sequence of UniProt Q96PC5 (Q96PC5 whole entry, looked up): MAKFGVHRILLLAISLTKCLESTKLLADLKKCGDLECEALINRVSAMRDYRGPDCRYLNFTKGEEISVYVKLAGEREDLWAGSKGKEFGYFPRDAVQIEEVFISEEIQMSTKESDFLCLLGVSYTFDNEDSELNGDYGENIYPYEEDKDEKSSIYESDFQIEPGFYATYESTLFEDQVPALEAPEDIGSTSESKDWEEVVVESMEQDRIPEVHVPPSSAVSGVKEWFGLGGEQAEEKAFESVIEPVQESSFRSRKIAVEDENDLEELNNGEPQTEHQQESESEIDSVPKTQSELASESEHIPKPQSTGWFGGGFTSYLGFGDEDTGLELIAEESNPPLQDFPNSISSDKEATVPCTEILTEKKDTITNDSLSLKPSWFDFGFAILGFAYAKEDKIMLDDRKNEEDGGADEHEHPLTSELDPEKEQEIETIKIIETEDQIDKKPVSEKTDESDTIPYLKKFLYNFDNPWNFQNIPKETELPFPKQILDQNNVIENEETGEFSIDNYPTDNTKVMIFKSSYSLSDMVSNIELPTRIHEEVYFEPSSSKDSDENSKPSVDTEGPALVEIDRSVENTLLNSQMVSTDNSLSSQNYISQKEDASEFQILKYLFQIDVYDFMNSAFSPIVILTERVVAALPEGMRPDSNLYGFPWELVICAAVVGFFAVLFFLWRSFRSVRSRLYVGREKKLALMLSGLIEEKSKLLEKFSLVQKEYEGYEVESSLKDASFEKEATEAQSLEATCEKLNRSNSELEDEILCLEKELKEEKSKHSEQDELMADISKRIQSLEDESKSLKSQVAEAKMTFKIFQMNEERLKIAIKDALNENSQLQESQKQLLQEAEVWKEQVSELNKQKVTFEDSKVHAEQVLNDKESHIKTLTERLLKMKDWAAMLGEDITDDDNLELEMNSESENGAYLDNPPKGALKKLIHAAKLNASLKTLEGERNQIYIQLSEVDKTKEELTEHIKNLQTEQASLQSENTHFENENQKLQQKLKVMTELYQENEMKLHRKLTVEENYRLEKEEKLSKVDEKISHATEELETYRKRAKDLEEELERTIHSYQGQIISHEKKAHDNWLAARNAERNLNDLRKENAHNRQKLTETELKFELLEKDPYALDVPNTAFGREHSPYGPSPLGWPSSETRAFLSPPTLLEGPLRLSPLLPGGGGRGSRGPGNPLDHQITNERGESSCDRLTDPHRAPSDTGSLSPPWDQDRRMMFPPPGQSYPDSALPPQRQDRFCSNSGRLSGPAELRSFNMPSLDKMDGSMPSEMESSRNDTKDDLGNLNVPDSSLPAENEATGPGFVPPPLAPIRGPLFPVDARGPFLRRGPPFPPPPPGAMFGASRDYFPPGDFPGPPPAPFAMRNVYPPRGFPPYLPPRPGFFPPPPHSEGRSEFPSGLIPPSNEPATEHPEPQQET
Sequence of UniProt Q08431 (Q08431 whole entry, looked up): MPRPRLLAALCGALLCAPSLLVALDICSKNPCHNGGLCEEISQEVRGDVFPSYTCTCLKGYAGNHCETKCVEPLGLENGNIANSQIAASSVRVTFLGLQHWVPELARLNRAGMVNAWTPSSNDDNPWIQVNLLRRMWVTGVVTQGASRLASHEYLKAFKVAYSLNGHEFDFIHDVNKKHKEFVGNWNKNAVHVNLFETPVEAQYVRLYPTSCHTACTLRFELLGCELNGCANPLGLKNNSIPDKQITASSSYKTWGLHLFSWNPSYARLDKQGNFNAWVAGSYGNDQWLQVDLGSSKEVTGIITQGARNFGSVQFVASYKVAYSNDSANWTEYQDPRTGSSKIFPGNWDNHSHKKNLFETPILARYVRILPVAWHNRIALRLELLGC
Sequence of UniProt Q96AQ8 (Q96AQ8 whole entry, looked up): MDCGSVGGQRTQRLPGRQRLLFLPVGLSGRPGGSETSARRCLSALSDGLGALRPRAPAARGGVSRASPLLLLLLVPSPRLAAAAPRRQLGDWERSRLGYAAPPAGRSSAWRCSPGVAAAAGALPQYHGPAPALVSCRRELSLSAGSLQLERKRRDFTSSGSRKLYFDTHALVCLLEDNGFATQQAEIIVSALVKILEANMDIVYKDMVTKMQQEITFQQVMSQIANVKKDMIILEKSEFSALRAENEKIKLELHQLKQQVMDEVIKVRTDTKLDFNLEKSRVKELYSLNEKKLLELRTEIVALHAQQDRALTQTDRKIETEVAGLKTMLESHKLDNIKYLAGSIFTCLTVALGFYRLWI
Sequence of UniProt Q8NC54 (Q8NC54 whole entry, looked up): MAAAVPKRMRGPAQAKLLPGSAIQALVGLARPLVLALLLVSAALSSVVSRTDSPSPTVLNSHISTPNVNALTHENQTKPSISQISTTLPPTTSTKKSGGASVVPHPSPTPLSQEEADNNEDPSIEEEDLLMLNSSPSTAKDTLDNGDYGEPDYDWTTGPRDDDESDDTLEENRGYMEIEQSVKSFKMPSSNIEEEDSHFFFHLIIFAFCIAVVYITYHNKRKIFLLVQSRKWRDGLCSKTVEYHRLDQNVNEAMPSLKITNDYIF

Row | Target | log2 fold change (erlotinib) | log2 fold change [1] | log2 fold change [2] | log2 fold change [3] | log2 fold change [4] | log2 fold change [5] | log2 fold change [6] | log2 fold change [7] | log2 fold change [8] | log2 fold change [9] | log2 fold change (IRAK-1-4 Inhibitor I) | log2 fold change (ibrutinib) | log2 fold change [10] | log2 fold change (ralimetinib) | log2 fold change [11] | log2 fold change [12] | log2 fold change [13] | log2 fold change (pinometostat) | log2 fold change [14] | log2 fold change [15]
1 | MAP2K7 isoform 4 (UniProt O14733) | 0.021 | -0.005 | 0.061 | 0.017 | 0.01 | 0.017 | -0.009 | -0.032 | -0.012 | 0.023 | 0.013 | -0.301 (active) | 0.175 | -0.043 | -0.013 | -0.025 | 0.051 | 0.022 | 0.033 | 0.032
2 | MFGE8 (UniProt Q08431) | -0.135 | -0.032 | -0.149 | 0.045 | -0.059 | -0.024 | 0.024 | 0.095 | -0.041 | -0.066 | -0.058 | 0.016 | 0.269 | 0.152 | 0.105 | 0 | 0.191 | 0.12 | -0.008 | -0.038
3 | MCCC2 (UniProt Q9HCC0) | 0.019 | 0.123 | 0.03 | 0.004 | -0.04 | 0.011 | 0.047 | 0.004 | 0.004 | 0.035 | 0.046 | 0.019 | 0.047 | -0.015 | 0.027 | 0.024 | -0.04 | -0.05 | 0 | 0.003
4 | LYN (UniProt P07948) | -0.073 | 0.044 | -0.171 | 0.007 | 0.005 | -0.028 | -0.014 | -0.253 | 0.035 | -0.015 | -0.016 | 0.4 (active) | -0.456 (active) | 0.045 | 0.018 | -0.03 | 0.24 | 0.065 | 0.008 | 0.078
5 | LONP2 (UniProt Q86WA8) | 0.07 | -0.111 | 0.263 | 0.131 | -0.021 | 0.065 | 0.168 | 0.067 | -0.037 | -0.002 | -0.016 | -0.023 | -0.033 | 0.103 | -0.135 | 0.004 | -0.609 (active) | -0.008 | -0.271 | -0.009
6 | MCUR1 (UniProt Q96AQ8) | -0.012 | -0.03 | 0.055 | 0.003 | 0.053 | -0.006 | 0.102 | 0.005 | -0.023 | 0.063 | 0.011 | 0.041 | -0.077 | 0.118 | -0.018 | 0.065 | -0.242 (active) | -0.059 | 0.015 | -0.002
7 | JMJD6 isoform 3 (UniProt Q6NYC1) | -0.009 | 0.011 | 0.039 | 0.044 | 0.051 | 0.03 | 0.107 | -0.037 | -0.007 | 0.181 | -0.02 | -0.011 | -0.049 | -0.065 | 0.019 | -0.041 | 0.004 | -0.016 | 0.013 | 0.102
8 | MIER1 isoform 12 (UniProt Q8N108) | 0.399 (active) | 0.009 | 0.016 | -0.031 | 0.024 | 0.014 | 0.001 | 0.02 | -0.06 | 0.028 | 0.055 | -0.012 | -0.035 | 0.033 | -0.021 | -0.062 | 0.03 | -0.013 | 0.027 | -0.122
9 | LEMD3 (UniProt Q9Y2U8) | 0.102 | 0.091 | 0.109 | -0.007 | 0.003 | -0.05 | -0.01 | 0.169 | -0.063 | -0.029 | 0.04 | 0.03 | -0.173 | -0.082 | -0.09 | -0.056 | 0.039 | -0.026 | 0.068 | 0.101
10 | IRF3 (UniProt Q14653) | 0.042 | 0.056 | 0.019 | -0.022 | 0.046 | -0.022 | -0.036 | 0 | -0.055 | -0.008 | 0.002 | 0.13 | -0.019 | -0.037 | 0 | -0.065 | -0.015 | -0.002 | 0.04 | 0.02
11 | KCT2 (UniProt Q8NC54) | 0.069 | 0.019 | 0.064 | 0.061 | -0.005 | 0.075 | 0.096 | -0.005 | -0.028 | 0.056 | 0.039 | 0.029 | -0.04 | -0.014 | 0.004 | -0.118 | -0.011 | 0.009 | 0.035 | -0.035
12 | KIF3A (UniProt Q9Y496) | -0.222 | -0.06 | -0.069 | -0.122 | -0.049 | 0.034 | -0.062 | -0.025 | -0.011 | -0.067 | 0.04 | -0.016 | 0.034 | 0.085 | -0.151 | -0.336 | -0.065 | 0.051 | 0.087 | -0.081
13 | MIA2 (UniProt Q96PC5) | 0.01 | 0.044 | 0.04 | -0.044 | -0.033 | 0.035 | 0.021 | -0.092 | 0.003 | 0.041 | -0.036 | 0.008 | -0.059 | -0.003 | 0.03 | -0.155 | 0.035 | 0.043 | 0.077 | 0.032
14 | KEAP1 (UniProt Q14145) | -0.015 | -0.031 | 0.025 | -0.021 | 0.025 | 0.159 | -0.098 | 0.023 | -0.045 | -0.034 | 0.008 | -0.085 | 0.022 | 0.074 | -0.07 | -0.233 (active) | 0.023 | 0.109 | -0.017 | 0.028
15 | LDLR (UniProt P01130) | -0.035 | 0.003 | -0.04 | 0.03 | -0.018 | 0.025 | 0.011 | -0.113 | 0.025 | 0.051 | 0.03 | -0.015 | -0.106 | -0.025 | 0.072 | -0.009 | 0.171 | -0.011 | 0.019 | -0.058
